Results: PubChem BioAssay (Tox21)
Results filed as inconclusive are left out. Activity calls are given as the source filed them. Calls come from the whole dose curve; as a rule, active = well fitted curve in the direction sought with a large enough effect in the repeat runs; inconclusive = weak or mixed curves; inactive = no such curve, though single readings can be large; an effect the other way counts as inactive or inconclusive.

Legend:
[1] = qHTS RealTime-Glo MT Cell Viability Assay in HepG2 cells - 40 hour (AID 1224870); note: nearly all actives have a fitted effect of over 50% in size
Procedure, shortened: (§1)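 HepG2 cells mixed with RealTime-Glo MT reagents (NanoLuc plus cell-permeant prosubstrate) were seeded at 600 cells/well, incubated 5 h at 37 C/5% CO2, then pinned with compounds in DMSO; nonlytic luminescence tracked viability during 40 h treatment.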

[2] = A CellTox Green Cytotoxicity Assay to monitor cytotoxicity in HEK293 cells - 40 hour (AID 1224871); note: nearly all actives have a fitted effect of over 45% in size
Procedure, shortened: (§2)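 Seeding of HEK293 cells together with cytotoxicity dye preceded a 5 h incubation at 37 C/5% CO2. Test compounds in DMSO were then added and fluorescence monitored across 40 h.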

[3] = qHTS RealTime-Glo MT Cell Viability Assay in HEK293 cells - 16 hour (AID 1224872); note: top concentration of the series differs between compounds; nearly all actives have a fitted effect of over 50% in size
Procedure, shortened: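 Nonlytic real-time viability readout: viable cells convert prosubstrate to NanoLuc substrate, giving luminescence proportional to live cell number. HEK293, 600 cells/well, compound added after 5 h, continuous culture at 37 C.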

[4] = qHTS RealTime-Glo MT Cell Viability Assay in HepG2 cells - 8 hour (AID 1224873); note: nearly all actives have a fitted effect of over 55% in size
Procedure, shortened: as §1

[5] = qHTS RealTime-Glo MT Cell Viability Assay in HEK293 cells - 40 hour (AID 1224874); details: RealTime-Glo luminescence; max response: active compounds read low; note: nearly all actives have a fitted effect of over 50% in size
Procedure, shortened: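 Tox21 screen in HEK293 using RealTime-Glo MT chemistry, with cells and reagent co-dispensed. Luminescence proportional to viable cell number was captured at intervals during 40 h compound exposure at 37 C.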

[6] = A CellTox Green Cytotoxicity Assay to monitor cytotoxicity in HEK293 cells - 24 hour (AID 1224875); note: series mostly up to about 77 µM; nearly all actives have a fitted effect of over 45% in size
Procedure, shortened: as §2

[7] = A CellTox Green Cytotoxicity Assay to monitor cytotoxicity in HepG2 cells - 16 hour (AID 1224876); note: nearly all actives have a fitted effect of over 45% in size
Procedure, shortened: (§3)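 Nonlytic assay: viable cells exclude the dye, so fluorescence scales with cell death. HepG2 at 600 cells/well, compounds added after 5 h, signal read across 40 h.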

[8] = qHTS RealTime-Glo MT Cell Viability Assay in HepG2 cells - 32 hour (AID 1224877); note: nearly all actives have a fitted effect of over 55% in size
Procedure, shortened: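 Luminescence read-out: viable HepG2 cells reduce a prosubstrate to a NanoLuc substrate, giving a signal proportional to live cell number. Reads taken at 0, 8, 16, 24, 32 and 40 h of compound exposure at 37 C.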

[9] = A CellTox Green Cytotoxicity Assay to monitor cytotoxicity in HepG2 cells - 24 hour (AID 1224878); note: nearly all actives have a fitted effect of over 45% in size
Procedure, shortened: as §3

[10] = A CellTox Green Cytotoxicity Assay to monitor cytotoxicity in HepG2 cells - 40 hour (AID 1224879); note: nearly all actives have a fitted effect of over 40% in size
Procedure, shortened: as §3
% is set by controls: 0 for no effect and ±100 for the full control effect.

Nc1ccc(S(=O)(=O)Nc2ccc(Cl)nn2)cc1
inactive: outcome [1] | Potency [2] | Potency [3] | outcome [4] | max response [5] -0.389% | outcome [6] | outcome [7] | outcome [8] | outcome [9] | Potency [10]

CCC(C=O)CC
inactive: outcome [1] | Potency [2] | Potency [3] | outcome [4] | max response [5] -5.72% | outcome [6] | outcome [7] | outcome [8] | outcome [9] | Potency [10]

COc1ccc2c(c1)C(=O)N(CCc1ccc(S(=O)(=O)NC(=O)NC3CCCCC3)cc1)C(=O)C2(C)C
inactive: outcome [1] | Potency [2] | Potency [3] | outcome [4] | max response [5] -9.27% | outcome [6] | outcome [7] | outcome [8] | outcome [9] | Potency [10]

Nc1cccc(O)c1
inactive: outcome [1] | Potency [2] | Potency [3] | outcome [4] | max response [5] 3.53% | outcome [6] | outcome [7] | outcome [8] | outcome [9] | Potency [10]

CCCC(=O)C(C)=O
inactive: outcome [1] | Potency [2] | Potency [3] | outcome [4] | max response [5] -1.51% | outcome [6] | outcome [7] | outcome [8] | outcome [9] | Potency [10]

COC(=O)c1ccccc1C(=O)c1ccc(OCCN2CCCCC2)cc1
inactive: outcome [1] | Potency [2] | Potency [3] | outcome [4] | max response [5] -12% | outcome [6] | outcome [7] | outcome [8] | outcome [9] | Potency [10]

O=C(O)c1cc(Br)c(O)c(Br)c1
inactive: outcome [1] | Potency [2] | Potency [3] | outcome [4] | max response [5] -4.67% | outcome [6] | outcome [7] | outcome [8] | outcome [9] | Potency [10]

CC(C)N(c1ccccc1)C(C)C
inactive: outcome [1] | Potency [2] | Potency [3] | outcome [4] | max response [5] 4.56% | outcome [6] | outcome [7] | outcome [8] | outcome [9] | Potency [10]

CN(CCOc1ccc(NS(C)(=O)=O)cc1)CCc1ccc(NS(C)(=O)=O)cc1
inactive: outcome [1] | Potency [2] | Potency [3] | outcome [4] | max response [5] -0.0536% | outcome [6] | outcome [7] | outcome [8] | outcome [9] | Potency [10]

O=C(OCc1ccccc1)C(=O)OCc1ccccc1
inactive: outcome [1] | Potency [2] | Potency [3] | outcome [4] | max response [5] 1.62% | outcome [6] | outcome [7] | outcome [8] | outcome [9] | Potency [10]

Cc1[nH]cnc1-c1ccc(Cl)cc1
inactive: outcome [1] | Potency [2] | Potency [3] | outcome [4] | max response [5] -3.17% | outcome [6] | outcome [7] | outcome [8] | outcome [9] | Potency [10]

CNC(=O)[C@H]1O[C@@H](n2cnc3c(NCc4cc(Cl)ccc4OCc4cc(C)no4)ncnc32)[C@H](O)[C@@H]1N
inactive: outcome [1] | Potency [2] | Potency [3] | outcome [4] | max response [5] 0.414% | outcome [6] | outcome [7] | outcome [8] | outcome [9] | Potency [10]

CCc1ccc(C=O)cc1
inactive: outcome [1] | Potency [2] | Potency [3] | outcome [4] | max response [5] -4.49% | outcome [6] | outcome [7] | outcome [8] | outcome [9] | Potency [10]

N[C@@H](CCC(=O)N[C@@H](CS)C(=O)NCC(=O)O)C(=O)O
inactive: activity change, negative = cytotoxic [1] -0.349% [at 15.8 µM] | cytotoxicity increase [2] 2.27% [at 15.8 µM] | activity change, negative = cytotoxicity [3] 9.65% [at 15.8 µM] | viability change, negative = cytotoxic [4] -0.362% [at 15.8 µM] | max response [5] 3.69% | activity change [6] 1.6% [at 15.8 µM] | cytotoxicity increase [7] -10% [at 15.8 µM] | activity change, negative = cytotoxic [8] 2.09% [at 15.8 µM] | cytotoxicity [9] -12.9% [at 15.8 µM] | cytotoxicity increase [10] -8.24% [at 15.8 µM]

COCCOCCOCCOCCO
inactive: outcome [1] | Potency [2] | Potency [3] | outcome [4] | max response [5] 4.56% | outcome [6] | outcome [7] | outcome [8] | outcome [9] | Potency [10]

CCCCCCCCC(=O)Cl
inactive: outcome [1] | Potency [2] | Potency [3] | outcome [4] | max response [5] 10.1% | outcome [6] | outcome [7] | outcome [8] | outcome [9] | Potency [10]

Cc1ccc2ccc(Cl)cc2n1
inactive: outcome [1] | Potency [2] | Potency [3] | outcome [4] | max response [5] 6.03% | outcome [6] | outcome [7] | outcome [8] | outcome [9] | Potency [10]

CCCCCOC(=O)CCC
inactive: outcome [1] | Potency [2] | Potency [3] | outcome [4] | max response [5] -0.243% | outcome [6] | outcome [7] | outcome [8] | outcome [9] | Potency [10]

COc1cc2c(cc1OC)[C@@H]1CC(=O)[C@@H](CC(C)C)CN1CC2
inactive: outcome [1] | Potency [2] | Potency [3] | outcome [4] | max response [5] -11.9% | outcome [6] | outcome [7] | outcome [8] | outcome [9] | Potency [10]

Cc1cccc(C)c1NC(=O)c1ccccc1C(=O)O
inactive: outcome [1] | Potency [2] | Potency [3] | outcome [4] | max response [5] 2.81% | outcome [6] | outcome [7] | outcome [8] | outcome [9] | Potency [10]

CC(C)(C)c1n[nH]c(=S)n(N)c1=O
inactive: outcome [1] | Potency [2] | Potency [3] | outcome [4] | max response [5] 2.54% | outcome [6] | outcome [7] | outcome [8] | outcome [9] | Potency [10]

CCN(C)C(=O)Oc1cccc([C@H](C)N(C)C)c1
inactive: outcome [1] | Potency [2] | Potency [3] | outcome [4] | max response [5] 1.94% | outcome [6] | outcome [7] | outcome [8] | outcome [9] | Potency [10]
